From PubChem
Most compounds without a hit are left out; they make up all but 3.1% or so of the library.
Wnt bcat act = Wnt/beta-catenin pathway activators, primary screen, cell-based, plate reader, single point | activation, % at 9.35 µM | Wnt/beta-catenin reporter cell assay, activator | 300,000 tested, 1.2% active; in the data active = activation above about 30%, passing the limit was not always enough; inconclusive = no clear call, values can overlap the other calls;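 note: 0% = neutral control wells and 100% = positive control wells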
MITF TRPM1 HTS = activators of MITF-driven TRPM1 promoter reporter, primary screen, cell-based, SK-MEL-5, luciferase, single point | SK-MEL-5 TRPM1-promoter luciferase, 24 h; % of positive control, neutral wells = 0 | activation, % at 12.5 µM | 300,000 tested, 0.75% active;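 active = mean activation of at least 80% with every replicate also reaching 80%; inconclusive = mean reaches 80% but some replicate falls short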;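 note: 0% = neutral control wells and 100% = parthenolide positive control wells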
esBAF inh = Bmi1 luciferase reporter increase in mESCs, primary screen, esBAF inhibitor project, mouse ES cells, Bmi1 luciferase knock-in, single point. 24 h; 100% = twice the neutral-well signal. reporter increase, % at 12.5 µM. 350,000 tested, 2% active. AID 602393, 2012; in the data active = activation above about 40%; inconclusive = no clear call, values can overlap the other calls;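 note: 0% = median of the plate's neutral control wells and 100% = double that signal; a rise in the Bmi1 reporter signal indicates esBAF inhibition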
C2C12 statin = suppressors of statin myotoxicity in C2C12 myotubes, primary screen, cell-based, single point, plate reader | C2C12 myotubes + simvastatin, ATP luminescence, 48 h; scaled: DMSO 0, geranylgeraniol control 100 | rescue of ATP level, % at 7.49 µM | 330,000 tested, 0.78% active | AID 602340, 2012;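 active = mean ATP rescue above about 67%, or every replicate alone reaching that limit, limit read from the data, passing the limit was not always enough; inconclusive = no clear call, values can overlap the other calls; inactive = mean under the limit and some replicate under it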;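 note: myotubes were challenged with 10 µM simvastatin during compound exposure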
Rtt109 Vps75 = inhibitors of C. albicans Rtt109/Vps75 HAT, primary screen, biochemical, ThioGlo CoA-SH fluorescence, plate reader. inhibition, % at 34.9 µM. 330,000 tested, 0.16% active. purified Rtt109/Vps75, 4 h. Histone acetyltransferase RTT109 (Candida albicans (strain SC5314 / ATCC MYA-2876)), …;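 active = inhibition of at least 50% in every replicate; inconclusive = best replicate reaches 50% inhibition but some replicates fall short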
Target sequence (Q5AAJ8 whole entry, looked up): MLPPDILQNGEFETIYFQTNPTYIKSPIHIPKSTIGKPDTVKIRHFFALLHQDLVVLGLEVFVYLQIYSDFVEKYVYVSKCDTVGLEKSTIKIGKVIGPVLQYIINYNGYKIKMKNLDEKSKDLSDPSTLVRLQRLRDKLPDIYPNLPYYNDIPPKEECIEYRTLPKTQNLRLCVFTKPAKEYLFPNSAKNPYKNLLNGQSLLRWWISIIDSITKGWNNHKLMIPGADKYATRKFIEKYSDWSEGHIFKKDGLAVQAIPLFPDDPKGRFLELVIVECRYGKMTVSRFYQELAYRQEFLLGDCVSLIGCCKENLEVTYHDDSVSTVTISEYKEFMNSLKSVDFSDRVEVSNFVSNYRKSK
Starred values were filed as active, the others as inactive; ? = inconclusive; / = not tested or not shown.

SMILES	Wnt bcat act	MITF TRPM1 HTS	esBAF inh	C2C12 statin	Rtt109 Vps75
Cc1ccc(S(=O)(=O)N[C@@H]2CC[C@@H](CC(=O)N3CCN(c4ccccc4)CC3)O[C@@H]2CO)cc1	/	/	9.7	-0.6	/
Cc1ccc(OCc2cc(C(=O)N3CCC(Oc4cccnc4)CC3)no2)cc1C	5.4	13.4	10.4	7.9	-6.7
Cc1cc(OCc2cc(C(=O)N(C)C3CCOCC3)no2)cc(C)c1Cl	30.0	62.6	61.4*	-8.8	14.5
O=[N+]([O-])c1ccc(Sc2nc3ccccc3[nH]2)c(Cl)c1	-1.4	/	/	/	/
Cc1cc(NC(=O)c2cccc(Br)c2)n[nH]1	25.2	55.8	47.3*	-2.6	-5.5
O=C(CCn1c(SCC(=O)NCc2ccco2)nc2ccccc2c1=O)NCCc1ccccc1	-6.0	0.9	7.3	102.3*	0.3
CC(C)c1cc(C(=O)NCc2ccco2)no1	11.2	51.3	28.7	-8.7	15.1
CCOC(=O)c1ccc(N/C=C/C(=O)c2ccccc2)cc1	74.5*	65.4	/	/	-0.7
c1ccc(-c2nnc(-c3ccccn3)nn2)nc1	35.9*	35.8	/	/	2.9
Nc1ccc(-c2nnc(-c3ccc(N)cc3)o2)cc1	35.2*	99.4*	10.1	-2.4	-8.7
C[C@H](CO)N1C[C@H](C)[C@H](CN(C)S(=O)(=O)c2cccs2)OCCCC[C@H](C)Oc2ccc(NC(=O)Nc3cccc4ccccc34)cc2C1=O	/	/	1.9	-27.9	/
COc1ccc(NC(=O)Nc2ccc3c(c2)C(=O)N([C@H](C)CO)C[C@@H](C)[C@H](CN(C)C(=O)C2CCCCC2)OCCCC[C@H](C)O3)cc1	/	/	2.4	15.1	/
COc1ccc(NC(=O)CCOc2ccccc2)cc1	/	112.3*	49.2*	2.2	1.3
Cc1ccc(NC(=O)c2ccc(F)cc2)cc1S(=O)(=O)N1CCCCCC1	-13.4	-16.7	6.3	-21.4	3.4
CO[C@@H]1CN(C)C(=O)c2cc(NS(=O)(=O)c3cccc(F)c3)ccc2OC[C@H](C)NC[C@H]1C	/	/	-1.7	-2.2	/
CN(C(=O)CSc1ccc2c(c1)OCCO2)c1ccccc1	26.7	76.5	60.5*	8.0	-17.2
COc1ccccc1C(=O)Nc1ccc(N2CCN(S(C)(=O)=O)CC2)cc1	/	/	43.6*	-2.8	-4.2
C[C@@H]1CN([C@@H](C)CO)C(=O)c2cc(NC(=O)Nc3ccc(C(F)(F)F)cc3)ccc2O[C@@H](C)CCCCO[C@H]1CN(C)S(=O)(=O)c1cccs1	/	/	-2.5	-12.5	/
COc1ccc(CN(C)C[C@@H]2Oc3ccc(NC(=O)C4CC4)cc3CC(=O)N([C@H](C)CO)C[C@H]2C)cc1	/	/	8.7	34.1	/
Cc1nn(C2CCS(=O)(=O)C2)c2nc(C3CC3)cc(C(=O)Nc3ccc(C(N)=O)cc3)c12 (configuration not stated)	0.7	-3.1	/	/	50.1*
COc1ccc(OCc2cc(C(=O)N(C)C3CCOCC3)no2)c2ccccc12	13.2	15.7	38.5	-37.7	0.3
COc1ccc(NC(=O)N(C)C[C@@H]2OCc3ccccc3-c3ccccc3C(=O)N([C@H](C)CO)C[C@@H]2C)cc1	/	/	4.6	-8.7	/
C[C@H]1C=C(C(=O)NCc2ccccc2)O[C@@H](OCc2ccc(CO)cc2)C1	47.8*	5.3	-4.6	13.6	-0.4
CC(Cn1cncn1)NC(=O)c1cc(COc2cccc(C(F)(F)F)c2)on1 (configuration not stated)	1.2	-8.1	12.2	-8.6	-0.7
O=C(C[C@@H]1CC[C@@H]2NC[C@@H](O)COC[C@H]2O1)Nc1ccccc1	/	/	-3.4	-0.7	/
CO[C@@H]1CN(C)C(=O)c2cc(NS(=O)(=O)c3cn(C)cn3)ccc2OC[C@@H](C)N(C)C[C@@H]1C	/	/	3.3	-1.8	/
Cc1ccc(C(=O)c2sc3nc4c(cc3c2N)CCC4)cc1	32.8*	125.0*	/	/	5.6
CCCCn1cnc2c(SCc3ccccc3F)nc(N)nc21	17.9	33.5	49.7*	-3.5	6.2
Cc1cc(NC(=O)COc2cccc(C)c2C)no1	0.5	44.2	9.2	-4.6	9.0
CC(=O)N1CCN(S(=O)(=O)c2cccc(C(=O)NCc3ccc(F)cc3)c2)CC1	-4.8	-3.6	/	77.4*	2.4
